# Assay outcomes from PubChem BioAssay.
# sEH activator = increases human soluble epoxide hydrolase activity; purified human sEH enzymatic activity, activator screen; 0.04% of 91,000 active; AID 717; activation, % at 2 µM; in the data active = activation above about 37%
# NFkB transloc inh = blocks IL-1B driven NFkB nuclear translocation in HUVEC cells; 0.43% of 94,000 active; inhibition, % at 2 µM; HUVEC IL-1B NFkB p65 nuclear translocation imaging;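 active = inhibition above about 30% together with a positive call from visual inspection of the well image, limit read from the data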;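 also: nuclear over cytoplasmic p65 intensity ratio measured by imaging; 0% = IL-1B stimulated DMSO wells and 100% = unstimulated DMSO wells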
# sEH inh = inhibitors of human soluble epoxide hydrolase | P34913 | AID 707 | recombinant human sEH enzymatic activity assay | inhibition, % at 2 µM | 0.34% of 91,000 active; in the data active = inhibition above about 80%
# Cav3 T inh = inhibitors of human Cav3.2 T-type calcium channel; O95180; 4% of 100,000 active; Cav3.2-expressing cells, Fluo-4 calcium fluorescence FDSS; hits give low values; B-score at 10 µM;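 active = single-dose well whose peak fluorescence ratio is a statistical outlier from its plate by either plate-standardised score or position-corrected B-score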
# Target sequence (O95180 whole entry, looked up): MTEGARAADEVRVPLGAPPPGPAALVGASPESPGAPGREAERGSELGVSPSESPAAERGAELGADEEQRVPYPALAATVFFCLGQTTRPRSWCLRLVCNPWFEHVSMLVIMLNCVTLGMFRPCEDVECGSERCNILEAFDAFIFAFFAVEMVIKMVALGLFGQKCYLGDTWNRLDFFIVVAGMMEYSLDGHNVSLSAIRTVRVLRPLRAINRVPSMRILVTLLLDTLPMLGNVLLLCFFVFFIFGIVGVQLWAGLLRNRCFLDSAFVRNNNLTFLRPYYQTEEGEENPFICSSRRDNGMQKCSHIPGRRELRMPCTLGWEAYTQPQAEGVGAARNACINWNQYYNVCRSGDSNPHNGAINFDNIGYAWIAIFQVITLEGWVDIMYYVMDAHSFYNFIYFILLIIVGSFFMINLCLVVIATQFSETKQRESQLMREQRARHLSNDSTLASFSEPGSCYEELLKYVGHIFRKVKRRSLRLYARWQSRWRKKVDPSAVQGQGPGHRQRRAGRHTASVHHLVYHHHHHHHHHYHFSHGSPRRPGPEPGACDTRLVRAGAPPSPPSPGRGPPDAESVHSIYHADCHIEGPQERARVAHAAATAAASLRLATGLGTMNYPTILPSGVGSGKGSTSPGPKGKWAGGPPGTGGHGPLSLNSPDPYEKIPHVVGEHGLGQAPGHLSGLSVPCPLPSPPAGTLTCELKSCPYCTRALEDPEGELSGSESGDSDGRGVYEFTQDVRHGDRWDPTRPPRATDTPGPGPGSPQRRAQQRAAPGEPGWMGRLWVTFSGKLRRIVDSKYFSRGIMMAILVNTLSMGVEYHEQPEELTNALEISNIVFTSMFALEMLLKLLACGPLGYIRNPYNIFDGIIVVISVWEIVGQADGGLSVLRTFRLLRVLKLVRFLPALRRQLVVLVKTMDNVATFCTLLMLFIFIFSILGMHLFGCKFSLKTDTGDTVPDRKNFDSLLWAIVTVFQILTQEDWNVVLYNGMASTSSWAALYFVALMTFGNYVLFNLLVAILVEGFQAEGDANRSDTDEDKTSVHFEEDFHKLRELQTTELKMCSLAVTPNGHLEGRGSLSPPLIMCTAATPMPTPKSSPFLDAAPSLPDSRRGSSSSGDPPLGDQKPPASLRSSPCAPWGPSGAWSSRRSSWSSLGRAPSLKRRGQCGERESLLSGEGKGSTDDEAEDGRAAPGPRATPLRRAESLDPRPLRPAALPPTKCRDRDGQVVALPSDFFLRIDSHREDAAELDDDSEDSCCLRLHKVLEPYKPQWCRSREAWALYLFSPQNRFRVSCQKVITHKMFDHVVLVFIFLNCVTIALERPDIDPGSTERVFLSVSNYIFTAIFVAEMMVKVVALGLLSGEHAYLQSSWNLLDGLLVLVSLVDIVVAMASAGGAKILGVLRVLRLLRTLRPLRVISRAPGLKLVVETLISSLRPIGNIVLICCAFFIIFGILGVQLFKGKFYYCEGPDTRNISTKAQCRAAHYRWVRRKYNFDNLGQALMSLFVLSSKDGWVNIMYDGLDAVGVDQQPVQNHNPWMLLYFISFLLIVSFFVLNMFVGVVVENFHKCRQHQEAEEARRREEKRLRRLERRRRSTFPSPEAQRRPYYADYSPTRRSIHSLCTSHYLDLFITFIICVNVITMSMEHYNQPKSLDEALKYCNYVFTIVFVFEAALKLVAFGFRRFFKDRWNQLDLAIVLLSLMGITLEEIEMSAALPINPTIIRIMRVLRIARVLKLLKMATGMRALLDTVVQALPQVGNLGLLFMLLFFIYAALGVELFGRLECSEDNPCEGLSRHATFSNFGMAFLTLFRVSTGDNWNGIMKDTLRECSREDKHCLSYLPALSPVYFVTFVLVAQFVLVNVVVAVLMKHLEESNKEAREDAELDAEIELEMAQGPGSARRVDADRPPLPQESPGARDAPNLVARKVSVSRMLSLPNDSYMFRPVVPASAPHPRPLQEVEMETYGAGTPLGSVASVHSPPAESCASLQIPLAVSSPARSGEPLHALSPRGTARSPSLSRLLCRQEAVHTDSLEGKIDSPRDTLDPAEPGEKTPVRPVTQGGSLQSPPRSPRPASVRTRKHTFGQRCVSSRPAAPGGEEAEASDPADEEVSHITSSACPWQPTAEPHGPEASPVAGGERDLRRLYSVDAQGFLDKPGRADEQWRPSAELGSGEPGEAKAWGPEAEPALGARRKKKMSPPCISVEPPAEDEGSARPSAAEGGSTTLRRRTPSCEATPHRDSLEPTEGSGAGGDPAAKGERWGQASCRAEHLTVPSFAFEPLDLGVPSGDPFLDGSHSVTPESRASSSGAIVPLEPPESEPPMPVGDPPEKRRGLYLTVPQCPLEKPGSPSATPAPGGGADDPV
# IL1B cytotox = toxic to HUVEC cells under IL-1B stimulation | 0.41% of 94,000 active | cell count reduction, % at 2 µM | HUVEC cell count loss, Hoechst imaging, IL-1B stimulated | AID 845;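 active = cell count reduction more than 3 SD above the screen-wide mean, cut at about 70% in these data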;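 also: normalized per plate to untreated control cells as the no-loss baseline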
# IL1B NFkB pot = enhances IL-1B driven NFkB nuclear translocation; activation, % at 2 µM; 0.3% of 94,000 active; HUVEC IL-1B NFkB p65 nuclear translocation imaging;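 active = activation above 40%, about the mean plus 3 SD, also judged a hit on visual image review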;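 also: percent activation is computed from the nuclear over cytoplasmic p65 intensity ratio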
# Active calls of the source: *; x = no result shown. This is a sample that favours compounds with a hit; in the whole collection about 4.6% have one here.
SMILES,sEH activator,NFkB transloc inh,sEH inh,Cav3 T inh,IL1B cytotox,IL1B NFkB pot
CC[C@H]1CC2CN3CCc4c([nH]c5c([C@H]6C[C@H]7[C@H](CC)CN(C)[C@@H](Cc8c6[nH]c6ccccc86)[C@H]7C(=O)OC)c(OC)ccc45)C(C(=O)OC)(C2)C13,x,x,x,-3.8*,x,x
CC(=O)C1=C(C)NC(SCC(=O)c2ccc(Cl)c(Cl)c2)=C(C#N)C1c1ccco1 (centres undefined),x,-20,x,-2.9,-25,19
CCn1c(=O)c(C(=O)Nc2nc3ccccc3[nH]2)c(O)c2ccccc21,7,5,-8,0.03,-7,-5
O=C(OCCN1CCN(c2ncc(C(F)(F)F)cc2Cl)CC1)c1ccc(Cl)cc1,-18,0,19,-0.03,4,1
Cn1c(=O)c2c(nc(NCc3ccccc3)n2Cc2ccc(F)cc2)n(C)c1=O,-12,-6,10,-6.8*,-4,6
COc1ccc(C(c2nnnn2C2CCCC2)N2CCN(c3ccccc3)CC2)cc1 (centres undefined),-5,-12,10,-5.2*,-31,12
Cc1cc(N2CCC(C(N)=O)CC2)nc(-c2ccccc2)n1,24,1,-22,1.2,7,-1
CCCCc1cc2c(c(NC(C)=O)n1)c(=O)oc1ccccc12,5,7,-6,-0.12,6,-7
COC(=O)c1cc(NS(=O)(=O)c2ccc3c(c2)CCC(=O)N3)cc(C(=O)OC)c1,18,-13,-20,0.077,-16,13
Cc1ccc2c(c1)C(c1ccccc1)N(C(=O)c1ccc(Br)o1)CC(=O)N2 (centres undefined),5,7,-1,x,-20,-7
CCN(CC)S(=O)(=O)c1ccc2oc(C(=O)NCc3ccc(F)cc3)c(C)c2c1,x,x,x,-6.8*,x,x
CCOC(=O)C1=C(c2cccc(Oc3ccccc3)c2)NC(=S)NC1C (centres undefined),3,-22,-4,-8.3*,15,22
CCCOc1cc(N(CC)CC)ccc1/C=C(/C#N)c1nc2ccc(C)cc2[nH]1,4,-22,-1,-5*,-33,22
Cc1nn(Cc2ccccc2Cl)c(C)c1NC(=O)c1nc2ncccn2n1,-8,-16,10,0.093,11,16
NC(=O)C1(N2CCCCC2)CCN(CC(=O)Nc2cc(Cl)ccc2Cl)CC1,-11,99*,6,-0.88,80*,-99
CCOC(=O)C1=C(C)NC(SCC(N)=O)=C(C#N)C1c1ccccc1 (centres undefined),12,-13,-12,-0.012,-29,13
Cc1noc(C)c1S(=O)(=O)N1CCCC(C(=O)NCCc2ccc(Cl)cc2)C1 (centres undefined),-52,-12,52,-1.3,4,12
O=C(OCc1ccccc1)/C(=C/c1ccc(Cl)cc1)NC(=O)c1ccccc1Cl,-17,-40,19,0.2,-69,40*
CCn1c(=NC(=O)CSC(C)=O)sc2ccccc21,0,13,1,-7.3*,-10,-13
COCCn1c(-c2ccc(OC(F)(F)C(F)C(F)(F)F)cc2)nc2c1c(=O)[nH]c(=O)n2CC(C)C (centres undefined),8,-7,-14,-0.49,1,7
O=C(Nc1nnc(-c2ccc3c(c2)CCCC3)o1)c1ccc(Cl)cc1Cl,0,-14,-2,-3.2*,-1,14
COCCn1nnnc1C(C(C)C)N(Cc1ccccc1)Cc1cc2cc(OC)ccc2[nH]c1=O (centres undefined),x,x,x,-4*,x,x
O=C(NC1CCCCC1)C(c1ccccc1)N1CCOCC1 (centres undefined),3,-25,-1,x,-40,28
O=c1ccc2cc(S(=O)(=O)N3CCN(c4cc(Cl)ccc4Cl)CC3)ccc2o1,15,-7,-19,-4.3,7,7
COc1ccc(C2C(C#N)=C(N)Oc3cc4c(cc32)OCO4)cc1 (centres undefined),3,-21,2,-4*,-8,21
SMILES,sEH activator,NFkB transloc inh,sEH inh,Cav3 T inh,IL1B cytotox,IL1B NFkB pot
Cc1ccc(-c2nnc(SCc3nc4ccccc4[nH]3)n2Cc2ccco2)cc1,4,0,-3,x,6,0
Cc1cc(C)cc(NC(=O)NCc2nnc(SCc3ccccc3)n2C)c1,-22,4,22,-4.3*,4,-4
CCCCC(c1nnnn1CC1CCCO1)N1CCN(c2cc(Cl)ccc2C)CC1 (centres undefined),-8,3,9,-5.3*,-4,-3
Clc1ccccc1-c1nnc2sc(-c3ccccn3)nn12,38*,0,-36,-0.3,15,0
CCOCC(=O)Nc1cc(C(=O)Nc2cccc(C)c2C)ccc1Cl,-2,-1,3,x,13,1
O=C(CSc1nnc(-c2cc3ccccc3cc2O)n1Cc1ccco1)N1CCc2ccccc2C1,5,-1,-3,-5.1*,22,1
CCCc1cc(C(=O)NNC(=S)NCc2ccccc2)cs1,-9,10,11,-7.3*,0,-10
CCCCCCSc1nnc(-c2cnn(-c3ccccc3)c2-n2cccc2)n1C,-5,-22,6,-8.9*,-8,22
Cc1ccc(NC(=O)NC2CCCCC2)cc1Cl,-95,-4,95*,-0.7,-21,4
N#Cc1nc(Cc2ccccc2)oc1N1CCN(c2ccccc2)CC1,-5,-1,4,-4.8*,-40,1
CCC(c1nnnn1C1CCCCC1)N(Cc1ccco1)Cc1cc2ccc(OC)cc2[nH]c1=O (centres undefined),1,19,-1,-0.68,1,-19
Cc1ccc(C(c2nnnn2C2CCCC2)N2CCN(c3nc4ccccc4s3)CC2)cc1 (centres undefined),-8,0,10,-8.1*,2,0
O=C(c1cc(-c2ccccc2O)on1)N1CCc2ccccc2C1,-4,-22,6,0.02,-41,22
Cc1ccc(C)c(NC(=S)NCCN2CCOCC2)c1,-1,2,-2,-0.08,0,-2
O=C(c1ccc(N2CCCC2=O)cc1)N1CCN(c2ccccc2)CC1,2,-44,-1,0.097,-31,44*
CCCCOc1ccccc1P(=O)(O)CP(=O)(c1ccccc1)c1ccccc1,6,-4,-5,-1.4,-1,4
CCOC(=O)c1[nH]c2ccccc2c1NC(=O)NC1CCCCC1,9,-4,-9,0.73,0,4
O=C(c1cc2c(s1)CCCC2)N1CCN(Cc2ccc3c(c2)OCO3)CC1,11,-5,-10,-3.9*,-13,5
Cc1cnc(NC(=O)CN2CCN(c3ccccc3F)CC2)s1,-5,5,8,-0.11,-16,-5
COc1ccccc1NC(=O)CCc1nc(-c2cccs2)no1,2,-17,-2,0.85,16,17
CCCCNC(=O)c1onc(CSc2cccc3ccccc23)c1C(=O)O,-3,3,8,-3.1*,-2,-3
